# ± gives the standard deviation of the averaged measurements.
# Legend:
# Assay in all cases: promoter activity interaction Z-score (Lux/OD deviation from empty-vector control); higher = stronger promoter induction by the compound
# [1] = tested on: E. coli BW25113 acrABp lux reporter
# How it was run: (§1)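 Reporter strains of E. coli BW25113 grew at 37°C in 40 µl LB Lennox in 384-well plates. Readings of OD600 and luminescence were taken every 30 min over 12 h, integrated over 0–8 h (wild type) or 1–9 h (deletion strains), and wells below 10% of the median growth value were excluded. Scores are Z-transformed residuals of growth-normalised luminescence from a fit against a control.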
# [2] = tested on: E. coli BW25113 marRABp lux reporter
# How it was run: as §1
# [3] = tested on: E. coli BW25113 micFp lux reporter
# How it was run: as §1
# [4] = tested on: E. coli BW25113 ompFp lux reporter
# How it was run: as §1
# [5] = tested on: E. coli BW25113 robp lux reporter
# How it was run: as §1
# [6] = tested on: E. coli BW25113 soxSp lux reporter
# How it was run: as §1
# [7] = tested on: E. coli BW25113 tolCp lux reporter
# How it was run: as §1
# [8] = 28.4 µg/ml, genetic background: wild type
# [9] = 28.4 µg/ml, genetic background: ΔmarA
# [10] = 28.4 µg/ml, genetic background: Δrob
# [11] = 28.4 µg/ml, genetic background: ΔsoxS
# [12] = 56.8 µg/ml, genetic background: wild type
# [13] = 56.8 µg/ml, genetic background: ΔmarA
# [14] = 56.8 µg/ml, genetic background: Δrob
# [15] = 56.8 µg/ml, genetic background: ΔsoxS
# [16] = 113.7 µg/ml, genetic background: wild type
# [17] = 113.7 µg/ml, genetic background: ΔmarA
# [18] = 113.7 µg/ml, genetic background: Δrob
# [19] = 113.7 µg/ml, genetic background: ΔsoxS
# [20] = 227.3 µg/ml, genetic background: wild type
# [21] = 227.3 µg/ml, genetic background: ΔmarA
# [22] = 227.3 µg/ml, genetic background: Δrob
# [23] = 227.3 µg/ml, genetic background: ΔsoxS
smiles,measurement,setting,value
O=c1[nH]c(=O)c2[nH]c(O)nc2[nH]1 [Sodium urate],promoter activity interaction Z-score,[1]; [8],0.0607 ± 0.068
same,promoter activity interaction Z-score,[1]; [9],-0.691 ± 0.25
same,promoter activity interaction Z-score,[1]; [10],0.112 ± 0.14
same,promoter activity interaction Z-score,[1]; [11],-0.119 ± 0.36
same,promoter activity interaction Z-score,[1]; [12],0.0108 ± 0.15
same,promoter activity interaction Z-score,[1]; [13],-1.36 ± 0.16
same,promoter activity interaction Z-score,[1]; [14],0.00464 ± 0.19
same,promoter activity interaction Z-score,[1]; [15],-0.118 ± 0.35
same,promoter activity interaction Z-score,[1]; [16],0.121 ± 0.12
same,promoter activity interaction Z-score,[1]; [17],-1.18 ± 0.34
same,promoter activity interaction Z-score,[1]; [18],-0.0273 ± 0.041
same,promoter activity interaction Z-score,[1]; [19],-0.102 ± 0.19
same,promoter activity interaction Z-score,[1]; [20],0.0857 ± 0.087
same,promoter activity interaction Z-score,[1]; [21],-0.114 ± 0.23
same,promoter activity interaction Z-score,[1]; [22],0.315 ± 0.14
same,promoter activity interaction Z-score,[1]; [23],-0.127 ± 0.56
same,promoter activity interaction Z-score,[2]; [8],-0.098 ± 0.014
same,promoter activity interaction Z-score,[2]; [9],-0.367 ± 0.46
same,promoter activity interaction Z-score,[2]; [10],-0.0815 ± 0.3
same,promoter activity interaction Z-score,[2]; [11],-0.136 ± 0.38
same,promoter activity interaction Z-score,[2]; [12],-0.215 ± 0.019
same,promoter activity interaction Z-score,[2]; [13],-0.183 ± 0.45
same,promoter activity interaction Z-score,[2]; [14],-0.209 ± 0.11
same,promoter activity interaction Z-score,[2]; [15],-0.198 ± 0.26
same,promoter activity interaction Z-score,[2]; [16],0.0146 ± 0.11
same,promoter activity interaction Z-score,[2]; [17],-0.285 ± 0.48
same,promoter activity interaction Z-score,[2]; [18],-0.227 ± 0.062
same,promoter activity interaction Z-score,[2]; [19],-0.19 ± 0.33
same,promoter activity interaction Z-score,[2]; [20],-0.107 ± 0.15
same,promoter activity interaction Z-score,[2]; [21],0.16 ± 0.43
same,promoter activity interaction Z-score,[2]; [22],-0.0974 ± 0.043
same,promoter activity interaction Z-score,[2]; [23],-0.0308 ± 0.28
same,promoter activity interaction Z-score,[3]; [8],0.0581 ± 0.23
same,promoter activity interaction Z-score,[3]; [9],-0.118 ± 0.23
same,promoter activity interaction Z-score,[3]; [10],-0.0289 ± 0.19
same,promoter activity interaction Z-score,[3]; [11],0.0526 ± 0.22
same,promoter activity interaction Z-score,[3]; [12],0.0725 ± 0.02
same,promoter activity interaction Z-score,[3]; [13],-0.0713 ± 0.39
same,promoter activity interaction Z-score,[3]; [14],0.0271 ± 0.23
same,promoter activity interaction Z-score,[3]; [15],0.0688 ± 0.17
same,promoter activity interaction Z-score,[3]; [16],0.114 ± 0.09
same,promoter activity interaction Z-score,[3]; [17],-0.218 ± 0.078
same,promoter activity interaction Z-score,[3]; [18],-0.082 ± 0.13
same,promoter activity interaction Z-score,[3]; [19],0.0891 ± 0.29
same,promoter activity interaction Z-score,[3]; [20],0.0879 ± 0.087
same,promoter activity interaction Z-score,[3]; [21],-0.0859 ± 0.057
same,promoter activity interaction Z-score,[3]; [22],-0.12 ± 0.13
same,promoter activity interaction Z-score,[3]; [23],-0.223 ± 0.39
same,promoter activity interaction Z-score,[4]; [8],-0.0285 ± 0.013
same,promoter activity interaction Z-score,[4]; [9],-0.27 ± 0.27
same,promoter activity interaction Z-score,[4]; [10],-0.245 ± 0.31
same,promoter activity interaction Z-score,[4]; [11],0.0289 ± 0.054
same,promoter activity interaction Z-score,[4]; [12],0.162 ± 0.082
same,promoter activity interaction Z-score,[4]; [13],-0.186 ± 0.1
same,promoter activity interaction Z-score,[4]; [14],-0.168 ± 0.14
same,promoter activity interaction Z-score,[4]; [15],0.253 ± 0.42
same,promoter activity interaction Z-score,[4]; [16],0.31 ± 0.34
same,promoter activity interaction Z-score,[4]; [17],-0.874 ± 0.12
same,promoter activity interaction Z-score,[4]; [18],-0.0944 ± 0.13
same,promoter activity interaction Z-score,[4]; [19],0.241 ± 0.093
same,promoter activity interaction Z-score,[4]; [20],0.726 ± 0.41
same,promoter activity interaction Z-score,[4]; [21],0.504 ± 0.044
same,promoter activity interaction Z-score,[4]; [22],0.739 ± 0.45
same,promoter activity interaction Z-score,[4]; [23],0.654 ± 0.45
same,promoter activity interaction Z-score,[5]; [8],0.189 ± 0.027
same,promoter activity interaction Z-score,[5]; [9],-0.944 ± 0.38
same,promoter activity interaction Z-score,[5]; [10],-0.184 ± 0.64
same,promoter activity interaction Z-score,[5]; [11],0.198 ± 0.34
same,promoter activity interaction Z-score,[5]; [12],0.19 ± 0.1
same,promoter activity interaction Z-score,[5]; [13],-0.157 ± 0.22
same,promoter activity interaction Z-score,[5]; [14],0.189 ± 0.29
same,promoter activity interaction Z-score,[5]; [15],0.0419 ± 0.49
same,promoter activity interaction Z-score,[5]; [16],0.246 ± 0.37
same,promoter activity interaction Z-score,[5]; [17],-1.37 ± 0.15
same,promoter activity interaction Z-score,[5]; [18],-0.253 ± 0.052
same,promoter activity interaction Z-score,[5]; [19],-0.163 ± 0.39
same,promoter activity interaction Z-score,[5]; [20],0.613 ± 0.94
same,promoter activity interaction Z-score,[5]; [21],0.235 ± 0.099
same,promoter activity interaction Z-score,[5]; [22],0.286 ± 0.0035
same,promoter activity interaction Z-score,[5]; [23],1.01 ± 0.33
same,promoter activity interaction Z-score,[6]; [8],0.0961 ± 0.26
same,promoter activity interaction Z-score,[6]; [9],-0.0522 ± 0.15
same,promoter activity interaction Z-score,[6]; [10],0.0395 ± 0.24
same,promoter activity interaction Z-score,[6]; [11],-0.0315 ± 0.002
same,promoter activity interaction Z-score,[6]; [12],-0.0307 ± 0.019
same,promoter activity interaction Z-score,[6]; [13],-0.0796 ± 0.096
same,promoter activity interaction Z-score,[6]; [14],0.0954 ± 0.4
same,promoter activity interaction Z-score,[6]; [15],-0.135 ± 0.051
same,promoter activity interaction Z-score,[6]; [16],0.0999 ± 0.14
same,promoter activity interaction Z-score,[6]; [17],-0.0884 ± 0.18
same,promoter activity interaction Z-score,[6]; [18],-0.00479 ± 0.23
same,promoter activity interaction Z-score,[6]; [19],0.0412 ± 0.16
same,promoter activity interaction Z-score,[6]; [20],-0.0463 ± 0.28
same,promoter activity interaction Z-score,[6]; [21],-0.0252 ± 0.33
same,promoter activity interaction Z-score,[6]; [22],0.122 ± 0.45
same,promoter activity interaction Z-score,[6]; [23],-0.094 ± 0.097
same,promoter activity interaction Z-score,[7]; [8],0.639 ± 0.76
same,promoter activity interaction Z-score,[7]; [9],0.214 ± 0.76
same,promoter activity interaction Z-score,[7]; [10],-0.337 ± 0.13
same,promoter activity interaction Z-score,[7]; [11],0.0334 ± 0.15
same,promoter activity interaction Z-score,[7]; [12],-0.365 ± 0.23
same,promoter activity interaction Z-score,[7]; [13],-0.26 ± 0.17
same,promoter activity interaction Z-score,[7]; [14],0.0782 ± 0.61
same,promoter activity interaction Z-score,[7]; [15],-0.0978 ± 0.24
same,promoter activity interaction Z-score,[7]; [16],-0.0784 ± 0.044
same,promoter activity interaction Z-score,[7]; [17],-0.877 ± 0.12
same,promoter activity interaction Z-score,[7]; [18],-0.397 ± 1.1
same,promoter activity interaction Z-score,[7]; [19],0.132 ± 0.047
same,promoter activity interaction Z-score,[7]; [20],-0.0307 ± 0.037
same,promoter activity interaction Z-score,[7]; [21],-0.7 ± 0.17
same,promoter activity interaction Z-score,[7]; [22],1.21 ± 1.3
same,promoter activity interaction Z-score,[7]; [23],-0.0415 ± 0.19

# Reference: the supplement of paper PMC12282887
